# KB-V1 MDR tox: KB-V1 MDR subline cytotoxicity | KB-V1 MDR cells viability, CellTiter-Glo, 72 h | Potency, µM (doses to about 46.1 µM), actives largely listed as cytotoxic | 400,000 tested, 3.4% active | AID 1347076; note: % is set by controls: 0 for no effect and ±100 for the full control effect; nearly all actives have a fitted effect of over 60% in size
#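 KB-V1 MDR subline cells in DMEM (phenol-red free, 10% FBS) exposed to compounds in qHTS concentration series for 72 h at 37 degrees C. Viability read by CellTiter-Glo luminescence; concentration-effect curves fitted after normalization and correction.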
# HT1080NT lethal: kills 2HG-producing HT-1080-NT fibrosarcoma cells. HT-1080-NT fibrosarcoma viability, CellTiter-Glo ATP luminescence, 48 h. Potency, µM (doses to about 46.1 µM), for inactives: top-dose activity, negative = less viability, most hits filed as cytotoxic. 360,000 tested, 1.6% active. AID 686970;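 note: NT is the 2HG producing partner of a matched IDH1 knockdown line; 0% = DMSO-treated cells and -100% = media-only wells without cells; nearly all actives have a fitted effect of over 55% in size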
#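 750 cells/well, RPMI + 5% FBS; 2 h settle, compound pin-transfer, 48 h at 37 degrees C. CellTiter-Glo 10 min RT, luminescence. Normalized to DMSO and media-only wells.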
# MCF10A rereplic: inducers of DNA re-replication in MCF 10A breast cells | MCF 10A DNA re-replication, Hoechst nuclear intensity, 48 h | Potency, µM (highest dose often 46.1 µM), for inactives: top-dose activity, positive = re-replication, hits mostly activators | 350,000 tested, 2.9% active | AID 624296; note: % of control where 0% means no effect; nearly all actives have a fitted effect of over 50% in size
# HT1080 IDH1KD tx: toxicity to HT-1080 IDH1 knockdown cells (counter line). HT-1080 IDH1 knockdown viability, ATP luminescence, 48 h. Potency, µM (highest dose often 46.1 µM), without a hit: at the highest dose activity, negative = toxicity, hits mostly cytotoxic. 360,000 tested, 2% active;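 note: 0% = DMSO wells and -100% = cell-free medium wells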
#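 IDH1KD HT-1080 cells, 750/well, RPMI + 5% FBS; compound pinned after 2 h settling; 48 h, 37 °C; CellTiter-Glo luminescence; % activity normalised to DMSO and no-cell wells; curves fitted, classed by r2 and efficacy.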
# KB-3-1 cytotox: kills parental KB-3-1 adenocarcinoma cells. KB-3-1 viability, CellTiter-Glo ATP luminescence, 72 h. Potency, µM (highest dose often 46.1 µM), most hits filed as cytotoxic. 400,000 tested, 1.4% active. AID 1347075; note: % is set by controls: 0 for no effect and ±100 for the full control effect; nearly all actives have a fitted effect of over 60% in size
#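 Here the drug-naive KB-3-1 line serves as comparator for MDR sub-line selectivity; cells received compound titrations, 72 h at 37 °C, then CellTiter-Glo readout.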
# SW480 rereplic: induces DNA re-replication in SW480 colon adenocarcinoma cells; Potency, µM (top dose mostly 46.1 µM), inactives show top-dose re-replication activation, usual class: activators; SW480 DNA re-replication, Hoechst DNA content imaging, 48 h; 340,000 tested, 1.8% active; AID 624297; note: % of control where 0% means no effect; nearly all actives have a fitted effect of over 55% in size
#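 Readout is total intensity of Hoechst-stained nuclei, excited at 405 nm and collected at 500-530 nm. Compound treatment lasted 48 hr at 37 C in 5% CO2 before staining.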
# Starred values were filed as active, the others as inactive; i = inactive; ? = inconclusive; · = no result shown; ! = not active in a repeat. In the library only some 7.9% were active in any assay of this set; here they are far more common. Calls come from the whole dose curve; as a rule, active = well fitted curve in the direction sought with a large enough effect; inconclusive = small, poorly fitted or top-dose-only effect, or another doubt; inactive = no such curve, though single readings can be large; an effect the other way counts as inactive or inconclusive. Potency is the fitted concentration of half-maximal effect.
SMILES,KB-V1 MDR tox,HT1080NT lethal,MCF10A rereplic,HT1080 IDH1KD tx,KB-3-1 cytotox,SW480 rereplic
O=c1c2ccccc2nc(/C=C/c2ccc([N+](=O)[O-])o2)n1-c1ccc(O)cc1,?,?,?,2.59µM*,?,4.61µM*
COC(=O)C1=C(c2cccc(OCc3ccccc3)c2)C[C@@H]2CC[C@H]1N2C(=O)NC1CCN(Cc2ccccc2)CC1,i,23.1µM*,22.9%,?,?,-1.2%
COC(=O)C1=C(c2ccc(OCc3ccccc3)cc2)C[C@@H]2CC[C@H]1N2C(=O)NCc1ccccc1OC,?,-13.6%,·,-24.6%,20.6µM*,·
O=C(Nc1ccc(Cl)cc1)Nc1ccc(Cl)c(Cl)c1,20.6µM*!,?,?,?,?,?
Cc1cccc(Cn2cccc(C(=O)Nc3cc(C)on3)c2=O)c1,i,·,·,·,i,·
COC(=O)[C@@H]1[C@@H](C(=O)OC)C2(c3ccccc3-c3ccccc32)N(c2ccc(Cl)cc2)N1C#N,?,4.61µM*,7.08µM*,5.8µM*,?,9.2µM*
CC(=O)[C@H]1[C@H](C#N)C[C@H]2[C@@H]3CC=C4C[C@@H](O)CC[C@]4(C)[C@H]3CC[C@@]21C,?,1.0%,-4.5%,1.4%,?,?
O=[N+]([O-])c1ccc(N2CCOCC2)c2c1no[n+]2[O-],5.17µM*,5.17µM*,·,5.17µM*,?,·
O=C1CC2OCC=C3CN4CCC56c7ccccc7N1C5[C@H]2[C@H]3C[C@H]46 (stereo partly specified) (tested in a mixture with another compound),·,·,·,·,·,-4.5%
CC12CC[C@H]3[C@@H](CCC4(O)C[C@H](O)CCC34/C=N/NC(=O)c3ccccc3Cl)C1(O)CCC2C1=CC(=O)OC1 (stereo partly specified),i,3.5%,14.2%,-1.8%,i,-6.0%
O=C1CN=C(c2ccccc2)c2cc([N+](=O)[O-])ccc2N1,i,6.3%,-8.3%,-3.3%,i,-38.0%
CC(C)Oc1cccc(NC(=O)c2cccn(Cc3ccc4c(c3)OC(F)(F)O4)c2=O)c1,i,-14.5%,13µM*,-27.3%,?,?
O=C1CC23c4ccccc4N4C(=O)CC5OCC=C6CN1C2CC6C5C43 (stereo unspecified),14.6µM*,11.1%,0.6%,11.4%,i,0.2%
CCCCCCCCCC(CC)c1ccc(S(=O)(=O)O)cc1 (stereo unspecified),·,·,0.5%,·,·,?
CCOC(=O)[C@]12Cc3cc(Cl)ccc3[C@H]1N(C1CCCCC1)C(=O)c1ccccc12,?,2.31µM*,·,2.31µM*,1.64µM*,·
O=C(CCl)c1ccc(O)c(O)c1,i,·,·,·,i,·
CC(C)(C)c1ccc(C(=O)NC(=S)Nn2cnnc2)cc1,i,10.3%,?,2.7%,i,0.8%
Cc1cccc(OCC(=O)N2CCN(CCc3ccccn3)CC2)c1,i,·,·,·,i,·
COc1cc(C(=O)NN=Cc2ccc(N(CCCl)CCCl)cc2)cc(OC)c1OC,i,?,16.4µM*,4.11µM*,16.4µM*,18.4µM*
O=C1C2CC=CCC2C(=O)N1SC(Cl)(Cl)Cl (stereo unspecified),·,·,4.22µM*,·,·,6.68µM*
Cc1ccc(-n2c(/C=C/c3cccc4ccccc34)nc3ccccc3c2=O)cc1,i,·,·,·,i,·
O=C(/C=C/c1ccc(F)cc1)NNC(=O)CCN1CCN(Cc2ccccc2)CC1,i,0.5%,10.3µM*,-22.0%,?,?
CCCCCCn1c(=O)c(C(=O)Nc2c(C)n(C)n(-c3ccccc3)c2=O)c(O)c2ccccc21,1.64µM*,?,-9.2%,-15.1%,?,-7.8%
COc1ccc(CNCCC(c2ccc(OC(C)C)cc2)C(C)C)cc1OC (stereo unspecified),5.17µM*,?,?,?,?,?
CCOC(=O)C1(C)CCCN1C(=O)c1cccs1 (stereo unspecified),i,?,·,2.9%,i,·
SMILES,KB-V1 MDR tox,HT1080NT lethal,MCF10A rereplic,HT1080 IDH1KD tx,KB-3-1 cytotox,SW480 rereplic
c1ccc(-c2cc(-c3ccccc3)[n+](-c3ccccc3)c(-c3ccccc3)c2)cc1,i,3.66µM*,20.6%,5.8µM*,4.61µM*,-4.3%
O=C(Nc1nccs1)c1c(O)c2c(n(Cc3ccco3)c1=O)CCCC2,11.6µM*,-5.9%,9.7%,-0.8%,?,-14.2%
O=C(CCn1c(=O)oc2ccccc21)N1CCN(c2ccccc2Cl)CC1,4.11µM*,8.2µM*,9.2µM*,11.6µM*,6.51µM*,?
Cc1ccc(N=Nc2cc(C)ccc2N)cc1,i,?,?,?,i,6.6%
COc1ccc(S(=O)(=O)Nc2ccccc2OC)cc1N=Nc1c(O)[nH]c(=S)[nH]c1=O,i,14.6µM*,20.6µM*,11.6µM*,i,9.0%
CC(C)(C)OC(=O)c1c(N)n(Cc2ccco2)c2nc3ccccc3nc12,i,-8.7%,?,-5.4%,i,?
C/C=C/C(=O)OCC(=O)Nc1ccc(OC)c(Cl)c1,i,-12.4%,?,-1.0%,i,-1.0%
O=P(Oc1ccccc1)(Oc1ccccc1)C(O)c1ccccc1 (stereo unspecified),i,12.4%,-2.1%,9.2%,i,-5.3%
COC(=O)C1=C(C(=O)OC)C2OC1c1cc3ccccc3cc12,i,?,?,3.26µM*,i,13µM*
O=C1NC(=O)C(=Cc2ccc(SC3CCCCC3)o2)C(=O)N1,i,?,20.6µM*,?,i,?
O=C(CO)C(O)C(O)C(O)CO (stereo unspecified),i,-0.4%,-8.9%,1.0%,i,?
CC1=C(O)C(=O)C=C2C1=CC=C1C2(C)CCC2(C)C3CC(C)(C(=O)O)CCC3(C)CCC12C (stereo unspecified),?,4.61µM*,?,1.64µM*,?,?
Cn1cnc([N+](=O)[O-])c1Sc1ccc([N+](=O)[O-])cc1,i,16.4µM*,?,20.6µM*,i,13.6%
CCCNc1nc(-c2cc(C(=O)Nc3ccccc3)on2)cc(C(C)C)n1,i,-1.0%,13.7%,-2.6%,?,-2.1%
N#Cc1cc2c(nc1SCC(=O)Nc1cccc(C(F)(F)F)c1)C1CCN2CC1,9.2µM*,·,·,·,?,·

# Screens from PubChem BioAssay.
